High-throughput results (PubChem BioAssay)
S1P2 agonist = S1P2 (human) receptor agonism. O95136. S1P2-expressing cell line, agonist reporter read-out. activation, % at 4.5 µM. actives 0.46% (n = 97,000). AID 729; in the data active means activation above about 16%;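 further: 0% = vehicle low control and 100% = maximal reference agonist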
GALR2 blocker = blocks the human galanin receptor 2; O43603; GALR2-expressing cells, antagonist mode; inhibition, % at 4 µM; actives 0.39% (n = 140,000); AID 828; in the data active means inhibition above about 27%;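 further: cells stimulated with galanin 1-16 at roughly its EC80; 0% = agonist challenge control and 100% = basal control without agonist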
hDAT+cocaine = changed human dopamine transporter uptake under cocaine IC80 | B-score at 10 µM | LLC-PK1 hDAT cells, [14C]-dopamine uptake with cocaine IC80; actives deviate in either direction | Q01959 | actives 1.3% (n = 110,000);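 active means Z score or B-score, a plate-position-corrected score, falls beyond the plate's 99.7% confidence bounds, in either direction; inactive means both scores lie inside the 99.7% bounds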;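 further: scored against the spread of the other compound wells on the same plate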
Target sequence (Q01959 whole entry, looked up): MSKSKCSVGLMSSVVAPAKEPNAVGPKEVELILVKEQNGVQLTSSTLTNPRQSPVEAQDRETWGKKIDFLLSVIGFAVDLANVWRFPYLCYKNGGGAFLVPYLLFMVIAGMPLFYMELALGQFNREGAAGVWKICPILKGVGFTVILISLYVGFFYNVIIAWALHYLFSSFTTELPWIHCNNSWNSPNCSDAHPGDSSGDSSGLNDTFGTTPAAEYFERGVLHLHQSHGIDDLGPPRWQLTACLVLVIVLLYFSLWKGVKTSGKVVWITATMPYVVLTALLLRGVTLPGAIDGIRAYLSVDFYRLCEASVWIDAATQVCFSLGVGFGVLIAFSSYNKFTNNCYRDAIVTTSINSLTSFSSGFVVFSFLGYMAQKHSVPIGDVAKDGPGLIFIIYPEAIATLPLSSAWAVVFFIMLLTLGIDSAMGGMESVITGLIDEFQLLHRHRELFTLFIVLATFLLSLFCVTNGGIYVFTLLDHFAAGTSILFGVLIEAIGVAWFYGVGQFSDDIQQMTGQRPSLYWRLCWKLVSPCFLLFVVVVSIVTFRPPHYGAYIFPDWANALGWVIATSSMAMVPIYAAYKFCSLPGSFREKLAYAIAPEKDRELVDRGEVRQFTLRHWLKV
S1P2 antag = blocks the human S1P2 receptor; actives 0.21% (n = 97,000); inhibition, % at 5 µM; cell-based S1P2 antagonist assay, inhibition at 5 uM; in the data active means inhibition above about 45%;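 further: CRE beta-lactamase reporter cells expressing human S1P2 stimulated with S1P; 0% = agonist at EC80 alone and 100% = agonist plus reference antagonist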
GALR2 agonist = GALR2 (human) receptor agonism; O43603; GALR2-expressing cells, agonist activation read-out; activation, % (concentration not given with the values); actives 0.48% (n = 140,000); in the data active means activation above about 5%, passing the limit was not always enough;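 further: 0% = vehicle buffer wells and 100% = reference agonist at full effect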
Active calls of the source: *. In the library only some 2.1% were active in any assay of this set; here they are far more common.

Results for CNC(=O)c1cc2c(=O)n3cc(C)ccc3nc2n(C(C)C)c1=N ?
S1P2 agonist: 17.8*; GALR2 blocker: -0.4; hDAT+cocaine: 0.84; S1P2 antag: -18.3; GALR2 agonist: 16.2*

How did CC(C)c1c(C#N)c(N)nc(SCC(=O)c2cc3ccccc3oc2=O)c1C#N do in these assays?
GALR2 blocker: 1.7; hDAT+cocaine: -2.3; GALR2 agonist: 1.5

What do the screens show for `CCOC(=O)c1ccc(NC(=O)COc2ccc(S(=O)(=O)NC(C)(C)C)cc2)cc1`?
S1P2 agonist: -8.6; GALR2 blocker: 0.4; hDAT+cocaine: 0.0547; S1P2 antag: -6.9; GALR2 agonist: -2.8

How did COc1cc(C(=O)O/N=C2/C=C(C)C(=O)C=C2C)cc(OC)c1OC do in these assays?
GALR2 blocker: -4.4; GALR2 agonist: 1.1

Results for CCCCOc1ccccc1NC(=O)Cn1c(-c2nonc2N)nc2ccccc21 ?
GALR2 blocker: 18.1; hDAT+cocaine: -0.00486; GALR2 agonist: 7.8*

What do the screens show for `O=C(O)Cn1nnnc1SCC(=O)Nc1ccc(OC(F)(F)F)cc1`?
S1P2 agonist: -2.5; GALR2 blocker: 1.6; hDAT+cocaine: -0.395; S1P2 antag: -1.2; GALR2 agonist: -3.1

Results for CCN(CC)c1ncn(Cc2c(Cl)cccc2Cl)c2ncnc1-2 ?
S1P2 agonist: 18.3*; GALR2 blocker: -7.4; hDAT+cocaine: -0.0124; S1P2 antag: -33.8; GALR2 agonist: -0.5

How did COCCCNC(=O)c1cc2c(=O)n3cccc(C)c3nc2n(C(C)C)c1=N do in these assays?
S1P2 agonist: 4.7; GALR2 blocker: -6.0; hDAT+cocaine: 0.271; S1P2 antag: -2.9; GALR2 agonist: 6.4

How did CCc1nc(SCC(=O)Nc2ccc3c(c2)OCCO3)c2oc3ccccc3c2n1 do in these assays?
S1P2 agonist: 1.6; GALR2 blocker: -2.1; hDAT+cocaine: -0.215; S1P2 antag: -12.7; GALR2 agonist: 0.0

What do the screens show for `Cc1csc(NC(=O)CSc2nnc(NC(=O)COc3ccccc3)s2)n1`?
GALR2 blocker: 3.5; GALR2 agonist: -0.6

Results for COc1ccc(OC)c(S(=O)(=O)NCc2cn3c(C)csc3n2)c1 ?
S1P2 agonist: -4.8; GALR2 blocker: -0.3; hDAT+cocaine: -0.0307; S1P2 antag: -12.6; GALR2 agonist: -1.9

How did CC(C)Nc1ccc(C(CC(N)=O)NC(=O)Cc2ccc(Cl)cc2)cc1[N+](=O)[O-] (configuration not stated) do in these assays?
hDAT+cocaine: -0.503

Results for CC(/C=N/NC(=O)Cn1cnc2c1c(=O)n(C)c(=O)n2C)=C\c1ccccc1 ?
GALR2 blocker: -19.5; GALR2 agonist: 0.3

Results for Cc1ccc(S(=O)(=O)N/N=C/c2cc(Br)c(C)o2)cc1 ?
S1P2 agonist: 26.9*; GALR2 blocker: 6.4; hDAT+cocaine: -0.0711; S1P2 antag: -6.6; GALR2 agonist: -0.3

How did Cc1cc(C)n(-c2nc(NCCO)c3c4c(sc3n2)CCCC4)n1 do in these assays?
S1P2 agonist: -2.9; GALR2 blocker: -13.3; hDAT+cocaine: 2.42; S1P2 antag: 21.1; GALR2 agonist: 8.1*

How did Cc1ccc(-c2csc3ncnc(-n4cnc5ccccc54)c23)cc1 do in these assays?
GALR2 blocker: -1.7; GALR2 agonist: 0.3

What do the screens show for `Cc1cc(OC(=O)C(c2ccccc2)c2ccccc2)c([N+](=O)[O-])c(=O)[nH]1`?
GALR2 blocker: 3.8; GALR2 agonist: 0.5

What do the screens show for `Cn1c(Cn2c(=O)sc3ccccc32)nnc1SCC(=O)NC1CCCC1`?
GALR2 blocker: -0.3; hDAT+cocaine: 7.56*; GALR2 agonist: -0.4

What do the screens show for `CCOc1ccc(NCc2nnc(SCc3ccccc3Cl)n2-c2ccccc2)cc1`?
S1P2 agonist: -6.4; GALR2 blocker: 1.1; hDAT+cocaine: -12*; S1P2 antag: 31.6; GALR2 agonist: -0.5

Results for Cc1nn(CCC#N)c(NC(=O)c2ccc(Cl)cc2Cl)c1P(=O)(Nc1ccc([N+](=O)[O-])cc1)N1CCOCC1 (configuration not stated) ?
S1P2 agonist: -0.5; GALR2 blocker: -12.2; hDAT+cocaine: -6.49*; S1P2 antag: -15.6; GALR2 agonist: -1.1

Results for CN1CCCc2cc(C=O)ccc21 ?
S1P2 agonist: -4.0; GALR2 blocker: -3.7; hDAT+cocaine: 1.08; S1P2 antag: -6.7; GALR2 agonist: -2.7

Results for Cc1ccccc1-n1c(=O)c(C#N)cc2c(=O)n3ccccc3nc21 ?
S1P2 agonist: 62.9*; GALR2 blocker: -56.2; hDAT+cocaine: -0.313; S1P2 antag: -103.8; GALR2 agonist: 73.6*

How did O=C(NCCc1c[nH]c2ccccc12)c1ccc([N+](=O)[O-])cc1 do in these assays?
GALR2 blocker: -17.2; GALR2 agonist: -1.3

Results for Cc1cc(C)n2nc(CC(=O)NCc3ccc(F)cc3)nc2n1 ?
GALR2 blocker: 9.2; GALR2 agonist: -1.0

What do the screens show for `O=C(Nc1ccc(Cl)cn1)C1CCCN1S(=O)(=O)c1ccccc1` (configuration not stated)?
S1P2 agonist: -3.7; GALR2 blocker: 15.5; hDAT+cocaine: -0.563; S1P2 antag: -1.4; GALR2 agonist: -2.1

Results for COc1cc(CCCN2C(=S)NC[C@@H]2Cc2ccccc2)cc(OC)c1OC ?
hDAT+cocaine: 2.99*

Results for COc1ccc(OC)c(-c2cc(C(=O)N3CCc4ccccc4C3)no2)c1 ?
S1P2 agonist: -6.9; GALR2 blocker: 14.0; hDAT+cocaine: 2.89*; S1P2 antag: -9.6; GALR2 agonist: -3.2

What do the screens show for `CCOC(=O)C(NC(C)=O)(N1CCOCC1)C(F)(F)F` (configuration not stated)?
S1P2 agonist: -3.9; GALR2 blocker: 8.5; hDAT+cocaine: 1.83*; S1P2 antag: 26.1; GALR2 agonist: -1.9

What do the screens show for `Cc1ccc(-c2nnc3c4ccccc4c(C)nn23)cc1S(=O)(=O)N1CCN(CCO)CC1`?
S1P2 agonist: 17.2*; GALR2 blocker: -2.8; hDAT+cocaine: 0.633; S1P2 antag: -40.7; GALR2 agonist: 1.0

Results for COc1ccc(NC(=O)N(CCO)Cc2cc3c(C)cc(C)cc3[nH]c2=O)cc1 ?
S1P2 agonist: -11.7; GALR2 blocker: -9.5; hDAT+cocaine: 2.88*; S1P2 antag: 9.5; GALR2 agonist: 0.0

What do the screens show for `Cc1onc(-c2ccccc2Cl)c1C(=O)Nc1nnc(-c2ccc(Br)cc2)s1`?
S1P2 agonist: -4.2; GALR2 blocker: -3.5; hDAT+cocaine: 0.0315; S1P2 antag: -21.5; GALR2 agonist: -2.5

Results for C=CCn1c(=O)c(C#N)cc2c(=O)n3ccccc3nc21 ?
S1P2 agonist: 59.8*; GALR2 blocker: -31.0; hDAT+cocaine: -0.0947; S1P2 antag: -59.0; GALR2 agonist: 21.0*

How did CCOC(=O)CN1C(=O)N[C@@H](c2cccc(C(F)(F)F)c2)[C@@H](C(=O)OC)[C@H]1C do in these assays?
hDAT+cocaine: -0.0858

Results for Cn1c(SC2=CS(=O)(=O)c3ccccc32)nc2ccccc21 ?
S1P2 agonist: -8.4; GALR2 blocker: 23.5; hDAT+cocaine: 0.416; S1P2 antag: 61.9*; GALR2 agonist: -0.9

What do the screens show for `CCN(CC)c1ccc(C(=O)OCC(=O)N2CCN(c3ccccc3)CC2)cc1`?
S1P2 agonist: -5.9; GALR2 blocker: -4.2; hDAT+cocaine: 1.76; S1P2 antag: -11.0; GALR2 agonist: -1.4
